Reference: PubChem BioAssay (NCI)
The panel holds about 83,000 compounds, 20% with a hit somewhere; the sample as a whole holds those more often.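 The test compound was applied at a single concentration to cells in 96-well plates for 48 hours, and percent growth was recorded.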 Active and inactive are the calls of the source. How the source made its calls: active means growth percent below 10; inactive means the rest.

What was measured:
Assay in all cases: NCI-60 one-dose screen, 48 h (100 = growth as untreated, 0 = no growth, -100 = all killed)
SK-MEL-2 melanoma = conditions: 10 µM unless noted
EKVX NSCLC = conditions: 10 µM
SN12C renal = conditions: 10 µM unless noted
TK-10 renal = conditions: 10 µM unless noted
ACHN renal = conditions: 10 µM unless noted
CAKI-1 renal = conditions: 10 µM unless noted
A498 renal = conditions: 10 µM unless noted
CCRF-CEM leukemia = conditions: 10 µM
MOLT-4 leukemia = conditions: 10 µM unless noted
UO-31 renal = conditions: 10 µM unless noted

SMILES | growth (SK-MEL-2 melanoma) | growth (EKVX NSCLC) | growth (SN12C renal) | growth (TK-10 renal) | growth (ACHN renal) | growth (CAKI-1 renal) | growth (A498 renal) | growth (CCRF-CEM leukemia) | growth (MOLT-4 leukemia) | growth (UO-31 renal)
Clc1ccc(N/N=C/c2ccccn2)nc1 | 37.4% (inactive) | 5.55% (active) | 14.4% (inactive) | 26.7% (inactive) | 5.14% (active) | 8.53% (active) | -3.65% (active) | 11.6% (inactive) | 5.02% (active) | –
Cc1sc(NC(=O)c2ccc(C(C)(C)C)cc2)c(C(=O)O)c1C | 103% (inactive) | 51.1% (inactive) | – | 68.4% (inactive) | 38.8% (inactive) | 41.9% (inactive) | 78.6% (inactive) | 48.7% (inactive) | 50.3% (inactive) | 89.9% (inactive)
Cc1ccc(S(=O)(=O)Nc2cccc(Cn3c(=O)[nH]c4ccc(Oc5ncccn5)cc4c3=O)c2)cc1 | 55% (inactive) | 86.6% (inactive) | – | 105% (inactive) | 87.7% (inactive) | 92.9% (inactive) | 77.8% (inactive) | 65.9% (inactive) | 64.5% (inactive) | 74.2% (inactive)
CCOC(=O)c1sc(NS(=O)(=O)c2ccccc2)nc1C | 2.52% (active) | 116% (inactive) | – | 163% (inactive) | 123% (inactive) | 124% (inactive) | 114% (inactive) | 103% (inactive) | 75.6% (inactive) | 87% (inactive)
CC([C@H]1CC=C2C3CCC4=C[C@@H](N(C)C)CC[C@]4(C)C3CC[C@@]21C)N(C)C (some centres undefined) | 90.8% (inactive) | -38.8% (active) | 21.5% (inactive) | 95.5% (inactive) | 48.1% (inactive) | -48.8% (active) | 96.4% (inactive) | 43.4% (inactive) | 73.5% (inactive) | –
COC(=O)/C=C/c1cc(O)c2oc(-c3ccc(O)c(O)c3)c(C(=O)OC)c2c1 | 43% (inactive) | 49.7% (inactive) | 34.4% (inactive) | 46.7% (inactive) | 30.2% (inactive) | 19.9% (inactive) | 18.2% (inactive) | 3.32% (active) | 19.2% (inactive) | –
O=C(CBr)OCc1ccc([N+](=O)[O-])o1 | 97.9% (inactive) | 124% (inactive) | 98.8% (inactive) | 101% (inactive) | 89.6% (inactive) | 53.8% (inactive) | 117% (inactive) | 74.1% (inactive) | 95.6% (inactive) | –
CCCNC(=O)Oc1ccc(/C(=C(/CC)Cc2ccccc2)c2ccc(OCCN(CC)CC)cc2)cc1 | 101% (inactive) | 79.3% (inactive) | 78.6% (inactive) | 85.8% (inactive) | 90.1% (inactive) | – | – | 57.7% (inactive) | 46.9% (inactive) | –
CC(C)OC(=O)[C@H](C)N[P@@](=O)(OC[C@@]1(C)O[C@@H](n2cc(F)c(N)nc2=O)C[C@@H]1O[P@](=O)(N[C@@H](C)C(=O)OC(C)C)Oc1ccccc1)Oc1ccccc1 | 122% (inactive) | 109% (inactive) | – | 101% (inactive) | 92.4% (inactive) | 94.6% (inactive) | 45% (inactive) | 61.4% (inactive) | 67.5% (inactive) | 98.6% (inactive)
COC(=O)/C(Br)=C/c1c[nH]c2ccc(Br)cc12 | 88.7% (inactive) | 76.2% (inactive) | 88.1% (inactive) | 78.3% (inactive) | 86.7% (inactive) | 69.1% (inactive) | 92.3% (inactive) | 23.4% (inactive) | 52.8% (inactive) | –
O=C(N/N=C/c1cc(Cl)ccc1O)C(=O)N/N=C/c1cc(Cl)ccc1O | 109% (inactive) | 69.2% (inactive) | 79.5% (inactive) | 76.3% (inactive) | 53.4% (inactive) | 37.2% (inactive) | 81.3% (inactive) | 39.7% (inactive) | 55.9% (inactive) | –
O=c1[nH]c(=S)[nH]c(O)c1/C=C1\C=Nc2ccccc21 | 128% (inactive) | 75.1% (inactive) | – | 86.9% (inactive) | 82.5% (inactive) | 27.3% (inactive) | – | 4.02% (active) | 42.4% (inactive) | 31.1% (inactive)
COc1ccc(/C(=C(\c2ccccc2)[N+](=O)[O-])c2ccc(OCCN3CCCC3)cc2)cc1 | 79.4% (inactive) | 96.9% (inactive) | 83.4% (inactive) | 80.4% (inactive) | 75.4% (inactive) | 76.9% (inactive) | – | 67.6% (inactive) | – | –
CCCCN(CCC)CCCCCCCCCCN1CCCc2ccccc21 | 92.3% (inactive) | 64.3% (inactive) | – | 82.7% (inactive) | 82.7% (inactive) | 63.2% (inactive) | – | 26.8% (inactive) | 50.5% (inactive) | 54.3% (inactive)
CC1Cc2cc(F)ccc2-n2cccc21 (centres undefined) | 104% (inactive) | 107% (inactive) | – | 96.5% (inactive) | 106% (inactive) | 101% (inactive) | 90.7% (inactive) | 111% (inactive) | 113% (inactive) | 99.5% (inactive)
CC1(c2ccc(Br)cc2)NC(=O)NC1=O (centres undefined) | 122% (inactive) | 109% (inactive) | – | 106% (inactive) | 104% (inactive) | 97.8% (inactive) | 99.5% (inactive) | – | – | 94.9% (inactive)
CC[n+]1c(C)ccc2cc(C)ccc21 | 106% (inactive) | 72.6% (inactive) | 96.8% (inactive) | – | 106% (inactive) | 113% (inactive) | 96.7% (inactive) | 98% (inactive) | 89.9% (inactive) | –
Cc1ncc(C(=O)Nc2ccc(CN3CCN(C)CC3)c(C(F)(F)F)c2)cc1C#Cc1cnc(NC2CC2)c2ncccc12 | -27.3% (active) | -86% (active) | – | -92.2% (active) | -100% (active) | -0.579% (active) | -60.4% (active) | -43% (active) | -65.4% (active) | -97% (active)
CCCCCCCCCC[N+](C)(C)C | 56.3% (inactive) | 72.9% (inactive) | 29.5% (inactive) | -25.1% (active) | 24.9% (inactive) | 58.4% (inactive) | 32.9% (inactive) | -18.8% (active) | -0.229% (active) | –
CCCC(CCC)Oc1ccc(CCCC2=C(O)c3ccccc3C(=O)C2=O)cc1 | 27.7% (inactive) | 26.3% (inactive) | – | 36.2% (inactive) | 29.9% (inactive) | 64.4% (inactive) | 31% (inactive) | 36.1% (inactive) | 38.1% (inactive) | 47.3% (inactive)
C[C@@H](c1ccc2c(c1)[nH]c1ccc(Cl)cc12)c1nc2ccc(Cl)cc2[nH]1 | 106% (inactive) | 75.5% (inactive) | 80.6% (inactive) | 85.6% (inactive) | 79.6% (inactive) | – | 99.7% (inactive) | 16.6% (inactive) | 49.4% (inactive) | –
Cc1nc2ccccc2c(=O)n1-c1cccc(OCc2cn(-c3cccc(O)c3)nn2)c1 | 90.6% (inactive) | 103% (inactive) | 97.4% (inactive) | 100% (inactive) | 93.8% (inactive) | – | – | 88.3% (inactive) | 80.8% (inactive) | –
Nc1ccc(N=Nc2ccccc2)c2cc(S(=O)(=O)O)ccc12 | 91.1% (inactive) | 105% (inactive) | 108% (inactive) | 92.9% (inactive) | 104% (inactive) | – | – | 99.9% (inactive) | 106% (inactive) | –
CCOC(=O)c1ccc2n1CCCc1cnc(NC(C)=O)nc1-2 | 102% (inactive) | 98.5% (inactive) | – | 107% (inactive) | 99.3% (inactive) | 92.1% (inactive) | 74.3% (inactive) | 93.9% (inactive) | 108% (inactive) | 89.5% (inactive)
C/C(CCC(=O)O)=N/Nc1ccc([N+](=O)[O-])cc1 | 26.9% (inactive) | 63.1% (inactive) | – | 88.1% (inactive) | 36.3% (inactive) | 25.7% (inactive) | 75.8% (inactive) | 18.2% (inactive) | 37.3% (inactive) | 39% (inactive)
Nc1nc2c(c3cnccc13)C(c1cccc(Cl)c1)Cc1cnccc1-2 (centres undefined) | 26.8% (inactive) | 24.2% (inactive) | 33.8% (inactive) | 23.9% (inactive) | 15% (inactive) | 25.2% (inactive) | -5.65% (active) | 13.3% (inactive) | 16.5% (inactive) | –
Cc1ccc([C@@H]2C[C@H](O)Cc3ccccc3N2)s1 | 141% (inactive) | 97.6% (inactive) | – | 119% (inactive) | 104% (inactive) | 94.8% (inactive) | 91.2% (inactive) | 105% (inactive) | 95.7% (inactive) | 94.5% (inactive)
CC(=O)c1ccc2c(c1)c1ccccc1n2C | 98.4% (inactive) | – | 92.1% (inactive) | 108% (inactive) | 110% (inactive) | 73.5% (inactive) | -85.3% (active) | 70.6% (inactive) | – | 60.8% (inactive)
CCCCCCC(C(=O)OCC)(C(=O)OCC)C1CCCCCC1 | 114% (inactive) | – | 101% (inactive) | 102% (inactive) | 101% (inactive) | 89.9% (inactive) | 96.7% (inactive) | – | – | 90.6% (inactive)
